Measured values taken from PubChem BioAssay (NCATS).
Results filed as inconclusive are left out. Activity calls are given as the source filed them. Calls follow the shape of the dose curve; as a rule, active = well fitted curve in the direction sought with a large enough effect; inconclusive = small, poorly fitted or top-dose-only effect, or another doubt; inactive = no such curve, though single readings can be large; an effect the other way counts as inactive or inconclusive. Peptide text beside a SMILES is read from it.

Legend:
[1] = target: ATP-dependent 6-phosphofructokinase (Trypanosoma brucei brucei) (UniProt O15648); assay: qHTS Assay to Find Inhibitors of T. brucei phosphofructokinase: hit validation (AID 492961);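 also: luminescence reports ADP formed as PFK phosphorylates fructose-6-phosphate with ATP; % is scaled to controls: 0 for no effect and ±100 for the full control effect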
Chain of ATP-dependent 6-phosphofructokinase (Trypanosoma brucei brucei) (O15648 whole entry, looked up): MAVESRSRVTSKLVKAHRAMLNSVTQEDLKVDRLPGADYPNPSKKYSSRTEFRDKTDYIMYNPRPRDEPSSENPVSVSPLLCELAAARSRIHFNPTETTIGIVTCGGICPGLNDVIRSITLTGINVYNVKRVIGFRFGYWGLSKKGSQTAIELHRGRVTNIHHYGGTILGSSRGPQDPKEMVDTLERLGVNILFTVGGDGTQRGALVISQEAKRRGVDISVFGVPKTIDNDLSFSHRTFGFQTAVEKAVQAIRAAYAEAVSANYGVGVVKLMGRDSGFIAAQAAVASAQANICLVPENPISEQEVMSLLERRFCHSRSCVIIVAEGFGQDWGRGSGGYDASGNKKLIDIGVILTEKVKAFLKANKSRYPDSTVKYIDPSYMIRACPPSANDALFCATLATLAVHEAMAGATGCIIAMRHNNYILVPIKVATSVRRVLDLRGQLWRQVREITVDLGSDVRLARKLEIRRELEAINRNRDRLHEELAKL
Procedure, shortened: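 PFK 1.25 nM, F6P 0.5 mM, ATP 0.1 mM, MgCl2 5 mM, 0.1 M TEA pH 8.0, Tween20 0.01%, BSA 0.1%; 45 min RT. ADP-Glo two-step detection, luminescence. qHTS titration; curve fitting with curve-class categorization.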

[2] = target: Luciferin 4-monooxygenase (Photinus pyralis) (UniProt P08659); assay: Biochemical firefly luciferase enzyme assay for NPC (AID 624030);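 also: purified P. pyralis luciferase at 10 nM with luciferin and ATP substrate; 0% = DMSO and -100% = full luciferase inhibition by PTC124 control; nearly all actives have a fitted effect of over 70% in size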
Chain of Luciferin 4-monooxygenase (Photinus pyralis) (P08659 whole entry, looked up): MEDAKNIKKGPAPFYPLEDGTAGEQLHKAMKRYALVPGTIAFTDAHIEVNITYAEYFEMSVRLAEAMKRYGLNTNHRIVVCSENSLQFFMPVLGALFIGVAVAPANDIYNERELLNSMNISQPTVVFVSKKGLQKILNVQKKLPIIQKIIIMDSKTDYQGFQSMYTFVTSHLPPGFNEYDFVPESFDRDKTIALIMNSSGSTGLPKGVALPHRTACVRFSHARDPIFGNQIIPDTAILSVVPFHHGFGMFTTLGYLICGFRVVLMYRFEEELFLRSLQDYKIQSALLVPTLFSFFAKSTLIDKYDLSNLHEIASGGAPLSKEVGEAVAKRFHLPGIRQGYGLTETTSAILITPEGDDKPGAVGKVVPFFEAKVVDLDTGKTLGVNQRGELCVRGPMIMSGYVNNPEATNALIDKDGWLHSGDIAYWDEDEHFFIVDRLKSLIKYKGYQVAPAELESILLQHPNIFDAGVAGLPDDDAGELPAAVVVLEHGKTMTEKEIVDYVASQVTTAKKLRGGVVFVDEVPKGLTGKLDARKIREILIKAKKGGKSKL
Procedure, shortened: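 Counter-screen for direct inhibition of the luciferase enzyme by approved-drug library compounds, run at 10 nM enzyme in 50 mM Tris acetate (final). Luminescence was read within 5 min of enzyme-buffer addition and normalized to PTC124 versus DMSO (0%).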

[3] = qHTS profiling for inhibitors of Plasmodium falciparum proliferation (AID 504749); also: nearly all actives have a fitted effect of over 60% in size; also: potency is read from the fitted curve at half-maximal effect;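 as to activity, negative = inhibition: 0% = DMSO vehicle and full inhibition = artemisinin control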; details: P. falciparum in erythrocytes, SYBR Green DNA, 72 h
Procedure, shortened: (§1)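 Fluorescence of SYBR Green-bound parasite DNA, read at 485/535 nm, served as the growth measure. Infected erythrocytes were cultured with compound 72 h; artemisinin (0.29 uM) and DMSO wells defined the normalization range.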

[4] = test system: ATS189; assay: as above; details: P. falciparum in erythrocytes, SYBR Green DNA, 72 h; series mostly up to 28.7 µM
Procedure, shortened: as §1

[5] = test system: C2A; assay: as above; details: P. falciparum in erythrocytes, SYBR Green DNA, 72 h; series mostly up to 28.7 µM
Procedure, shortened: as §1

[6] = test system: CP191; assay: as above; details: P. falciparum in erythrocytes, SYBR Green DNA, 72 h; series mostly up to 28.7 µM
Procedure, shortened: as §1

[7] = test system: CP192; assay: as above; details: P. falciparum in erythrocytes, SYBR Green DNA, 72 h; series mostly up to 28.7 µM
Procedure, shortened: as §1

[8] = test system: CP201; assay: as above; details: P. falciparum in erythrocytes, SYBR Green DNA, 72 h; series mostly up to 28.7 µM
Procedure, shortened: as §1

[9] = test system: CP215; assay: as above; details: P. falciparum in erythrocytes, SYBR Green DNA, 72 h; series mostly up to 28.7 µM
Procedure, shortened: as §1

[10] = test system: CP237; assay: as above; details: P. falciparum in erythrocytes, SYBR Green DNA, 72 h; series mostly up to 28.7 µM
Procedure, shortened: as §1

[11] = test system: CP238; assay: as above; details: P. falciparum in erythrocytes, SYBR Green DNA, 72 h; series mostly up to 28.7 µM
Procedure, shortened: as §1

[12] = test system: CP268; assay: as above; details: P. falciparum in erythrocytes, SYBR Green DNA, 72 h; series mostly up to 28.7 µM
Procedure, shortened: as §1

[13] = test system: CP269; assay: as above; details: P. falciparum in erythrocytes, SYBR Green DNA, 72 h; series mostly up to 28.7 µM
Procedure, shortened: as §1

[14] = test system: CP286; assay: as above; details: P. falciparum in erythrocytes, SYBR Green DNA, 72 h; series mostly up to 28.7 µM
Procedure, shortened: as §1

[15] = test system: CP325; assay: as above; details: P. falciparum in erythrocytes, SYBR Green DNA, 72 h; series mostly up to 28.7 µM
Procedure, shortened: as §1

[16] = test system: CP329; assay: as above; details: P. falciparum in erythrocytes, SYBR Green DNA, 72 h; series mostly up to 28.7 µM
Procedure, shortened: as §1

[17] = test system: ECU; assay: as above; details: P. falciparum in erythrocytes, SYBR Green DNA, 72 h; series mostly up to 28.7 µM
Procedure, shortened: as §1

[18] = test system: FAB9; assay: as above; details: P. falciparum in erythrocytes, SYBR Green DNA, 72 h; series mostly up to 28.7 µM
Procedure, shortened: as §1

[19] = test system: JCK; assay: as above; details: P. falciparum in erythrocytes, SYBR Green DNA, 72 h; series mostly up to 28.7 µM
Procedure, shortened: as §1

[20] = test system: PC49; assay: as above; details: P. falciparum in erythrocytes, SYBR Green DNA, 72 h; series mostly up to 28.7 µM
Procedure, shortened: as §1

[21] = at 28.7 µM (top of the series), parasite line A
[22] = at 28.7 µM (top of the series), parasite line B

CC1(C)S[C@@H]2[C@H](N)C(=O)N2C1C(=O)O (some centres undefined)
inactive: outcome [1] | Potency [2] | activity, negative = inhibition ([3]; at 12.8 µM (top of the series), parasite line A) 15.1% | activity, negative = inhibition ([3]; at 12.8 µM (top of the series), parasite line B) 13.6% | Potency [4] | Potency [5] | Potency [6] | Potency [7] | Potency [8] | Potency [9] | Potency [10] | Potency [11] | Potency [12] | Potency [13] | Potency [14] | Potency [15] | Potency [16] | Potency [17] | Potency [18] | Potency [19] | Potency [20]

C[C@H](N)Cc1ccccc1
inactive: outcome [1] | Potency [2] | activity, negative = inhibition [3, 21] -1.91% | activity, negative = inhibition [3, 22] -0.429% | Potency [4] | Potency [5] | Potency [6] | Potency [7] | Potency [8] | Potency [9] | Potency [10] | Potency [11] | Potency [12] | Potency [13] | Potency [14] | Potency [15] | Potency [16] | Potency [17] | Potency [18] | Potency [19] | Potency [20]

CCCCCC(O)C1C(=O)OC(C)C(O)\C=C/C=C\C=C/C=C\C=C(\C)C(O)C(O)C(O)CC(O)CC(O)CC(O)CC(O)CC1O (centres undefined)
inactive: outcome [1] | Potency [2] | activity, negative = inhibition [3, 21] 11.9% | activity, negative = inhibition [3, 22] -8.14% | Potency [4] | Potency [5] | Potency [6] | Potency [7] | Potency [8] | Potency [9] | Potency [10] | Potency [11] | Potency [12] | Potency [13] | Potency [14] | Potency [15] | Potency [16] | Potency [17] | Potency [18] | Potency [19] | Potency [20]

CCC1NC(=O)C(NC(=O)c2ncccc2O)C(C)OC(=O)C(c2ccccc2)NC(=O)C2CC(=O)CCN2C(=O)C(Cc2ccccc2)N(C)C(=O)C2CCCN2C1=O (centres undefined)
inactive: outcome [1]

O=[N+]([O-])OC1CO[C@H]2C(O[N+](=O)[O-])COC12 (some centres undefined)
inactive: outcome [1] | Potency [2] | activity, negative = inhibition [3, 21] -2.15% | activity, negative = inhibition [3, 22] 1.56% | Potency [4] | Potency [5] | Potency [6] | Potency [7] | Potency [8] | Potency [10] | Potency [11] | Potency [12] | Potency [13] | Potency [14] | Potency [15] | Potency [16] | Potency [17] | Potency [18] | Potency [19] | Potency [20]

CC(C)C(NC(=O)C(CC(=O)O)NC(=O)C(CCCCN)NC(=O)C(N)CCCN=C(N)N)C(=O)NC(Cc1ccc(O)cc1)C(=O)O (centres undefined) (H-RKDVY-OH; configuration not given here)
inactive: outcome [1]

CC(C)C[C@H](NC(=O)[C@@H](Cc1c[nH]c2ccccc12)NC(=O)[C@@H](Cc1ccc(O)cc1)NC(=O)[C@@H](CO)NC(=O)[C@@H](Cc1c[nH]c2ccccc12)NC(=O)C(Cc1cnc[nH]1)NC(=O)C1CCC(=O)N1)C(=O)N[C@@H](CCCN=C(N)N)C(=O)N1CCC[C@@H]1C(=O)NCC(N)=O (some centres undefined)
inactive: outcome [1]

CCOC(=O)/C=C(C)/C=C/CC(C)CCCC(C)C (centres undefined)
inactive: outcome [1] | Potency [2] | activity, negative = inhibition [3, 21] -0.0375% | activity, negative = inhibition [3, 22] 8.06% | Potency [4] | Potency [5] | Potency [6] | Potency [7] | Potency [8] | Potency [9] | Potency [10] | Potency [11] | Potency [12] | Potency [13] | Potency [14] | Potency [15] | Potency [16] | Potency [17] | Potency [18] | Potency [19] | Potency [20]

CN1C2CCC1C(C(=O)O)C(OC(=O)c1ccccc1)C2 (centres undefined)
inactive: outcome [1] | Potency [2] | activity, negative = inhibition [3, 21] 9.89% | activity, negative = inhibition [3, 22] 6.56% | Potency [4] | Potency [5] | Potency [6] | Potency [7] | Potency [8] | Potency [9] | Potency [10] | Potency [11] | Potency [12] | Potency [13] | Potency [14] | Potency [15] | Potency [16] | Potency [17] | Potency [18] | Potency [19] | Potency [20]

CCCCCCC(=O)O[C@H]1CC[C@H]2[C@@H]3CCC4CC(=O)C=C(C)[C@]4(C)[C@H]3CC[C@]12C (some centres undefined)
inactive: outcome [1] | Potency [2] | activity, negative = inhibition [3, 21] -7.1% | activity, negative = inhibition [3, 22] -5.28% | Potency [4] | Potency [5] | Potency [6] | Potency [7] | Potency [8] | Potency [9] | Potency [11] | Potency [12] | Potency [13] | Potency [15] | Potency [16] | Potency [17] | Potency [18] | Potency [19] | Potency [20]
active: Potency [14] 11.2 µM

COc1ccc2c3c1O[C@H]1[C@@H](O)C=C[C@H]4C(C2)NCCC341 (some centres undefined)
inactive: outcome [1] | Potency [2] | activity, negative = inhibition [3, 21] 7.6% | activity, negative = inhibition [3, 22] -2.8% | Potency [4] | Potency [5] | Potency [6] | Potency [7] | Potency [8] | Potency [9] | Potency [10] | Potency [11] | Potency [12] | Potency [13] | Potency [14] | Potency [15] | Potency [16] | Potency [17] | Potency [18] | Potency [19] | Potency [20]
